# From PubChem BioAssay
# In the library only some 6.6% were active in any assay of this set; here they are far more common.
# NR3A LBD binder: modulators (binders) of human NR3A ligand-binding domain; NR3A LBD differential scanning fluorimetry, Tm shift; 0% = protein alone, 100% = glycine-bound protein; Tm shift relative to glycine control, % at 25 µM; hit rate 2.5% among 340,000;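 active = melting temperature shift of at least 10% of the positive control shift, at one fixed dose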
# Mdm2 MdmX PPI: disrupts the human Mdm2-MdmX interaction; hit rate 3% among 330,000; inhibition, % at 8 µM; O15151+Q00987; AID 485346; SaOS-2 split-luciferase Mdm2/MdmX complementation, luminescence;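 active = inhibition of at least 50% at 8 µM in the primary screen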
# Target sequence (O15151 whole entry, looked up): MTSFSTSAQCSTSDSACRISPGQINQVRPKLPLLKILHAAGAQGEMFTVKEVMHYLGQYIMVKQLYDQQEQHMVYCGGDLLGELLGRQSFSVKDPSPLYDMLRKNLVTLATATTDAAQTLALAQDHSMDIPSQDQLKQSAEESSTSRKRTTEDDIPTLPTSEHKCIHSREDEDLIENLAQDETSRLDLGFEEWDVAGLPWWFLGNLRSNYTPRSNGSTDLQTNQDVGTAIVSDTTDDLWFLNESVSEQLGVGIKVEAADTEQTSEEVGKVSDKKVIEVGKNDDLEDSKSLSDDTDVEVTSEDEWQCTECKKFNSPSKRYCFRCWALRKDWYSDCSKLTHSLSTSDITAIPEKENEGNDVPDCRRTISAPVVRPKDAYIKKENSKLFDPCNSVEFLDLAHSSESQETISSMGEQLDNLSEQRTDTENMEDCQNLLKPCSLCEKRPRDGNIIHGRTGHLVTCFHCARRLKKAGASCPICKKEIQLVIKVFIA
# Target sequence (Q00987 whole entry, looked up): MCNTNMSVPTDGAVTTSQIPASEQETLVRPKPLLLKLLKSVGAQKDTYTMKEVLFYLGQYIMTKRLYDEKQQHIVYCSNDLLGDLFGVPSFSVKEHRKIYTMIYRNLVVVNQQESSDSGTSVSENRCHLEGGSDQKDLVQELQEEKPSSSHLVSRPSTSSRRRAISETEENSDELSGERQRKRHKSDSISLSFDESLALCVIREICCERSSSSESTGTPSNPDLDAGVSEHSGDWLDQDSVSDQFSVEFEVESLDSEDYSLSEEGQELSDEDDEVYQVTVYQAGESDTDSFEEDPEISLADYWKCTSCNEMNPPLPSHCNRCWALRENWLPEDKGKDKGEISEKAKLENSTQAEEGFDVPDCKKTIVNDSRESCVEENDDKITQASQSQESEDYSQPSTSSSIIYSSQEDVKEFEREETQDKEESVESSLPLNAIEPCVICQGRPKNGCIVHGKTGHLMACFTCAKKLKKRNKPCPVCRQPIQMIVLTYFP
# Gli-Sufu antag: antagonists of Gli-Sufu signaling; Sufu-KO-LIGHT fibroblasts, Gli luciferase reporter luminescence; inhibition, % at 5 µM; hit rate 0.74% among 340,000; AID 588413;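 active = inhibition above about 55%, limit read from the data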;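 note: 0% = DMSO-treated cells and 100% = wells with medium but no cells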
# Beta cell apopt: beta cell apoptosis inhibition; INS-1E cytokine-induced death, ATP luminescence, 48 h; percent of positive-control rescue, neutral wells zero; protection from apoptosis, % (no concentration beside the values); hit rate 0.8% among 300,000; AID 435005;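 active = Every replicate reaches about 75%, or at least half do and their mean reaches it too, limit read from the data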;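 note: 0% = cytokine-treated negative control wells and 100% = positive control rescue; higher means more ATP so stronger rescue from cytokine killing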
# CSC inhib: blocks cancer stem cells; cancer stem cell-like cells viability, luminescence; inhibition, % at 7.5 µM; hit rate 1.1% among 300,000; AID 2717; in the data active = inhibition above about 75%; tested in HMLE shEcad cells
# MPTP block: inhibitors of mitochondrial permeability transition pore. hit rate 1.4% among 360,000. isolated mouse mitochondria, Ca2+ swelling absorbance, 30 min. inhibition, % at 10 µM;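 active = inhibition of 50% or more, scaled per plate between neutral and stimulator controls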;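 note: 0% = DMSO wells given calcium and 100% = 1 mM EGTA wells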
# Mdm2-MdmX conf: human Mdm2/MdmX binding inhibition, confirmed; AID 489028; shares compounds with Mdm2 MdmX PPI; inhibition, % at 8 µM; hit rate 55% among 10,000; luminescent assay; in the data active = inhibition above about 40%
# FLuc counter: inhibits full-length luciferase, flagging false Mdm2/MdmX hits. shares compounds with Mdm2 MdmX PPI. hit rate 77% among 6,200. SaOS-2 full-length luciferase counterscreen, luminescence. inhibition, % at 8 µM;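 active = mean inhibition at 8 µM reaching about 37%, which flags the compound as non-specific, limit read from the data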;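 note: p53-null SaOS-2 cells with luciferase driven by a doxycycline-inducible promoter; compound on cells about two nights before reading with doxycycline added after day one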
# * = called active by the depositor; / = no result shown.
SMILES,NR3A LBD binder,Mdm2 MdmX PPI,Gli-Sufu antag,Beta cell apopt,CSC inhib,MPTP block,Mdm2-MdmX conf,others
CCOc1ccc(CCN2C(=O)C(=O)N([C@H](CCCN(C)Cc3ccccc3)CNCc3ccccc3)C[C@@H]2C(C)C)cc1,/,66*,/,/,/,/,56*,FLuc counter=58*
COC(=O)c1ccc(/C=C2/SC(=S)N(CCCC(=O)Nc3ccc(O)cc3)C2=O)cc1,7,100*,19,-25,18,0,55*,FLuc counter=5
Cc1cc(C)n(CC(=O)NNC(=O)c2cccc(C(F)(F)F)c2)n1,3,-7,4,-3,-12,-1,/,
Cc1cc(Cl)c(S(=O)(=O)N2CCN(c3ccc(F)cc3)CC2)cc1OCC(N)=O,2,32,-7,/,11,-2,/,
COc1ccc2c(c1)C(CC(=O)NN)CCC2 (stereo not given),1,/,-18,/,/,-2,/,
COc1ccc(CNC(=O)CSc2nc3ccccc3n2C(C)=O)cc1,-1,-5,6,-6,-1,0,/,
COc1ccc(C(=O)Nc2cccc3c2CCCC3)cc1,1,51*,41,4,48,-2,35,FLuc counter=74*
Cc1ccc(S(=O)(=O)N2CCCCC2)cc1NC(=O)COC(=O)c1ccc2c(c1)OCO2,-5,1,0,-1,-20,-1,/,
Nc1cc(Cl)cc2c1-c1ccc(Cl)cc1C2O (stereo not given),2,/,-3,/,/,2,/,
COc1ccccc1/C=C/C(=O)c1ccc(NC(C)=O)cc1,1,63*,-20,-4,60,0,52*,FLuc counter=59*
CCN(C(=O)c1ccc2c(Cl)c3c(nc2c1)CCC3)c1ccc(C)c(C)c1,-22,53*,17,11,/,-1,43*,FLuc counter=82*
CS(=O)(=O)c1nc(-c2cccs2)cc(C(F)(F)F)n1,/,100*,/,91*,100*,/,99*,FLuc counter=1
CCOc1cc(NC(=O)C2CC2)c(OCC)cc1NC(=O)c1cc(OC)c(OC)c(OC)c1,-3,62*,2,10,-8,1,13,
CCc1[nH]nc(C(=O)NC2CCCc3c2cnn3-c2cc(C)cc(C)c2)c1C (stereo not given),0,76*,-3,-7,19,1,81*,FLuc counter=95*
CCOC(=O)COn1c(=O)c(-c2ccc(OC)c(OC)c2)[n+]([O-])c2ccccc21,/,93*,/,28,-13,/,29,
C#CCOc1ccc(CNC[C@H]2O[C@@H](n3ccc(N)nc3=O)[C@H](O)[C@@H]2O)cc1,/,/,/,/,/,0,/,
CC(NC(=S)NCCc1ccccc1)C(c1cccs1)N1CCN(Cc2ccccc2)CC1 (stereo not given),-1,31,10,26,/,18,/,
CCOC(=O)c1ccccc1NC(=O)c1cn(-c2ccc(C)c(C)c2)c(=O)c2ccccc12,-1,69*,32,8,7,2,29,
Cn1cc(/C=C(\C#N)C(=O)Nc2cccc([N+](=O)[O-])c2)c2ccccc21,-4,66*,-1,27,3,2,20,
Nc1nonc1-c1nc2ccccc2n1CC(=O)Nc1ccccc1,0,78*,2,1,8,1,69*,FLuc counter=25
Cc1cc(C(C)(C)C)ccc1OCC(=O)N/N=C\c1c(C)n(C)n(-c2ccccc2)c1=O,-4,9,-15,-6,/,-4,/,
COc1ccc(C2CC(c3cccs3)=NN2C(=O)c2ccccc2)cc1OC (stereo not given),0,17,2,-6,-2,0,/,
Cc1cc(NC(=O)CSc2nnc3c(C)cc4c(C)ccc(C)c4n23)no1,2,66*,12,10,56,-2,63*,FLuc counter=58*
CC1CC1C(=O)Nc1nc(-c2ccccn2)cs1 (stereo not given),0,20,-6,-1,2,-3,/,
CC1CCc2c(sc(NC(=O)CCC(=O)O)c2C(=O)NC2CC2)C1 (stereo not given),3,0,0,2,-4,-2,/,
SMILES,NR3A LBD binder,Mdm2 MdmX PPI,Gli-Sufu antag,Beta cell apopt,CSC inhib,MPTP block,Mdm2-MdmX conf,others
CN(C)c1ccc(Cl)c(NC(N)=S)c1,/,/,/,/,/,-2,/,
CC(C)N=C(NC#N)SCc1ccccc1F,-1,14,5,-9,/,-1,/,
CCC1C(=NO)C(CC)C(c2ccccc2)NC1c1ccccc1 (stereo not given),-2,52*,6,25,64,9,37,
CCC(c1nnc(SCC(=O)Nc2c(F)cccc2F)n1Cc1ccccc1)N(C)C (stereo not given),2,17,0,-9,2,0,/,
COc1ccc(OCCCC(=O)OC(C)C(=O)Nc2ccc(S(N)(=O)=O)cc2)cc1 (stereo not given),2,5,-2,-3,-4,0,/,
CN1CCN(C(=O)CCCN2C(=O)/C(=C/c3cccc(Br)c3)SC2=S)CC1,-1,63*,9,/,/,1,31,FLuc counter=29
COC(=O)c1cc(=O)n(CCc2ccccc2F)c(=Nc2ccc(F)c(Cl)c2)s1,0,73*,6,76*,122*,5,13,
O=C(Nc1ccc(C(=O)O)cc1)/C(=C\c1ccc([N+](=O)[O-])cc1)NC(=O)c1ccc(Br)cc1,-4,21,5,-3,2,-1,/,
Cc1ccc(S(=O)(=O)c2ncccc2N)cc1,5,-10,17,-4,-13,-1,/,
Cc1cc(Br)ccc1NC(=O)CN1C(=O)C2C3CC(c4ccccc4)C(C3)C2C1=O (stereo not given),5,5,-25,10,22,-1,/,
COC(=O)c1ccc(COc2ccccc2/C=C(\C#N)C(=O)Nc2ccc(C)cc2)cc1,-7,41,-9,4,44,0,/,
COc1ccc(NC(=O)CSc2nnc(C3CCCCC3)n2N)c(OC)c1,-2,17,-6,0,-1,-2,/,
Cc1cc2c(c(/C=C/C(=O)c3ccccc3)c1)OC1(C=C2)Oc2ccccc2C(=O)N1C (stereo not given),-3,91*,8,-5,138*,1,83*,FLuc counter=48*
CC[C@H]1CC2CN3CCc4c([nH]c5c([C@H]6C[C@H]7[C@H](CC)CN(C)[C@@H](Cc8c6[nH]c6ccccc86)[C@H]7C(=O)OC)c(OC)ccc45)C(C(=O)OC)(C2)C13,/,93*,/,49,103*,/,83*,FLuc counter=37*
CC(C)(C)OC(=O)NCCCCCNC(=O)c1nc[nH]c1C(=O)NCc1ccc(CNC(=O)OC(C)(C)C)cc1,-22,54*,27,45,27,3,22,
C/C(=N\NC(=O)CNC(=O)C(c1ccccc1)c1ccccc1)c1ccc(C(C)(C)C)cc1,-14,55*,-16,6,4,1,14,
Cc1cccc(Nc2nc(N)c([N+](=O)[O-])c(NCc3ccco3)n2)c1,-10,44,-9,8,56,22,/,
Cc1ccc2c(c1)Oc1ccc(NC(=O)CCCl)cc1C(=O)N2,-2,67*,19,-2,92*,-1,68*,FLuc counter=102*
COc1ccc(C(=O)NCCn2cc(SCC(=O)NCC3CCCO3)c3ccccc32)cc1OC (stereo not given),2,15,7,10,-3,0,/,
